From PubChem BioAssay (NCI)
About 83,000 compounds went through this panel and 20% of them were active in at least one assay; those are over-represented in the sample as a whole.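 96-well plates, one dose, 48 hours. Percent growth reported; active if below 10.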 A number with no mark means an inactive call. Active and inactive are the calls of the source.

What follows are molecules tested on HL-60(TB) leukemia (assay: NCI-60 one-dose screen, 48 h (100 = growth as untreated, 0 = no growth, -100 = all killed)). Details: 10 µM unless noted.
Description: Growth inhibition of the HL-60(TB) human tumor cell line is measured as a screen for anti-cancer activity. Cells are grown in 96 well plates and exposed to the test compound for 48 hours. Compounds are tested at a single concentration, which is 10^-5 M for most compounds. The reported endpoint is percent growth (GI% or GIPRCNT), where numbers from 0 - 100% represent growth inhibition, and numbers from -100% - 0 represent cell death. For example, a value of 40 represents 60% growth inhibition. A value of 0 means no net growth occurred over the course of the experiment. A value of -40 indicates 40% of cells at the beginning of the experiment died by the end of the experiment. A value of -100 means all cells are dead at the end of the experiment.
NCI-60 Human Tumor Cell Lines Screen was performed using the standard one-dose NCI protocol, which is described in more detail at https://dtp.cancer.gov/discovery_development/nci-60/default.htm.
Compounds with GIPRCNT values below 10 were considered active. Activity score was based on GIPRCNT using the following formula: […]
Score is 0 for GIPRCNT values of 100 or above, 50 for GIPRCNT values of 0, and 100 for GIPRCNT values of -100.
With [Cl][Ru].c1ccc(-c2cc(-c3ccccn3)nc(-c3ccccn3)c2)cc1.c1ccc(-c2ccnc3c2ccc2c(-c4ccccc4)ccnc23)cc1 the growth was -29.2% (active). Work on COc1cc2nc(Cl)nc(Nc3cccc(C4=Nc5c(N)nc(N)nc5NC(c5ccccc5)C4)c3)c2cc1OC (stereo not given) yielded a growth of 66.4%. For Brc1ccccc1/C=N/Nc1nc(N/N=C/c2ccccc2Br)nc(N2CCOCC2)n1, the growth was 80.5%. For CC(C)=CCc1c2c(c(O)c3c1O[C@]14C(=C[C@@H]5C[C@H]1C(C)(C)O[C@@]4(C/C=C(/C)C(=O)O)C5=O)C3=O)CC(O)C(C)(C)O2 (stereo not given in full), the growth was -17.2% (active). Molecule O=[N+]([O-])c1ccc(NC(=S)NNC(=S)Nc2ccc(Br)cc2)cc1 has a growth of 93.1%. In the case of Oc1cccc2ccc(-c3nnc(SCc4ccc(O)c5ncccc45)o3)nc12, the growth is reported as 13.7%. For Cc1sc2c(c1C)c(=O)nc1c(-c3nc(-c4ccc(F)cc4)no3)n[nH]n12, the growth was 103%. In the case of Cc1c(Cl)cccc1S(=O)(=O)Nc1ccc2c(c1)C(=O)N(C1CCC(=O)NC1=O)C2=O (stereo not given), the growth is reported as -7.01% (active). For C#Cc1nc(/C=C/C(=O)NO)cs1, the growth was -58.7% (active). With NC(N)=Nc1ccc(Oc2cccc(NC(N)=Nc3ccc(Cl)c(C(F)(F)F)c3)c2)cc1 the growth was 27.8%. In the case of CN1CCN(c2ccc(Nc3nc(NCCCNS(=O)(=O)c4cccc5ccccc45)c4sccc4n3)cc2)CC1, the growth is reported as -45.2% (active). For CSCCC(C(=O)O)N1C(=O)/C(=C/c2ccc(O)c(O)c2)SC1=S (stereo not given), the growth was 103%. In the case of O=C(CN1CCN(c2cc(=O)[nH]c3ccc(F)cc23)CC1)Nc1ccc(Cl)cc1, the growth is reported as 87.6%. With CC1CCc2c(sc3nc(SCC(=O)N/N=C/c4cccc(O)c4O)n(-c4ccccc4)c(=O)c23)C1 (stereo not given) the growth was 93.6%. With CS(=O)(=O)c1ccc(-c2nc3ccccn3c2-c2nc3ccc([N+](=O)[O-])cc3[nH]2)cc1 the growth was 95.7%. CCOC(=O)c1nn(-c2ccc(C)cc2)c(=O)c2c(N)c(C#N)c(-c3ccc(OC)cc3)cc12 showed a growth of 125%. Work on C#C[C@]1(O)CC[C@H]2[C@@H]3CC=C4c5sc(Nc6ccc(OC)nc6)nc5CC[C@]4(C)[C@H]3CC[C@@]21C yielded a growth of 10.1%. c1n[nH]cc1-c1nc2ccc3[nH]ncc3c2c2c1CCCC2 gave a growth of 22.5%. COc1ccc(Oc2ccc(C3CC(c4cc(OC)c(OC)c(OC)c4)=NN3C(C)=O)cc2)cc1 (stereo not given) was tested, and the growth was -14.9% (active). Work on COc1ccc(/C=N/NC(=O)c2c(N)nn(C)c2Nc2ccccc2)cc1Oc1ccccc1 yielded a growth of 100%. With NS(=O)(=O)c1ccc(CCn2c(-c3ccc(C(=O)O)cc3)nc(-c3ccccc3)c2-c2ccccc2)cc1 the growth was 101%. C#CCN(C)CCCOc1ccc(NCc2ccc(C(=O)NO)cc2)cc1Cl showed a growth of 12%. COc1ccc(C2CC(c3ccc(Nc4nc(NCCO)nc(Nc5ccc(Cl)cc5)n4)cc3)=Nc3c(N)nc(N)nc3N2)cc1 (stereo not given) gave a growth of 36.6%. C[C@H]1c2[nH]c3ccccc3c2C[C@H]2C(=O)N(CCCCCCC(=O)NO)CC(=O)N21 gave a growth of 108%. With Nc1cc(-c2c[nH]c3ccc(F)cc23)nc2cc(-c3c[nH]c4ccc(F)cc34)nn12 the growth was -37.6% (active). In the case of C#Cc1nc(/C=C\CCCCCCC(=O)NO)cs1, the growth is reported as -53.8% (active). For COC(=O)CCSC1=C(C)C(=O)c2ccccc2C1=O, the growth was 34.9%. Cn1ccnc1C(=O)/C=C/C=C/c1ccc(C(=O)Nc2ccc(F)cc2)cc1 showed a growth of 13.3%. CC[C@]12C=CCN3CC[C@@]4(c5ccc(OC)cc5N(C)[C@H]4[C@@](O)(C(=O)OC)[C@@H]1OC(=O)CCN1CCc4ccccc4C1)[C@@H]32 gave a growth of 80.4%. In the case of CN1CCc2c(sc3ncnc(N/N=C/c4ccc(Cl)c(Cl)c4)c23)C1, the growth is reported as -58.2% (active). With CN1CCN(c2ccc(C(=O)/C=C/c3cc(F)cc(C(F)(F)F)c3)cc2)CC1 the growth was 3.06% (active). For O=S(=O)(NCCCNc1nccc(-n2cnc3ccccc32)n1)c1ccc(C(F)(F)F)cc1, the growth was 101%. NC(N)=Nc1ccc(Oc2cccc(Nc3cccc(C(F)(F)F)c3)c2)cn1 was tested, and the growth was -64.4% (active). CCCCCCNC(=O)Oc1ccc(/C(=C(/C)c2ccc(OC)cc2)c2ccc(OCCN3CCCC3)cc2)cc1 showed a growth of 50.7%. Cc1ccc2c(n1)C(=O)C(Cl)=C(Nc1cccc(C(F)(F)F)c1)C2=O showed a growth of 32.3%. For C/C(=C(\c1ccc(O)cc1)c1ccc(OCCN2CCCCCC2)cc1)c1ccc(Cl)cc1, the growth was -49.2% (active). CCN(CC)CCN1C(=O)c2c(c3c4cc(Br)ccc4[nH]c3c3ccc4ccccc4c23)C1=O was tested, and the growth was -35% (active). In the case of NC1C2CCC1CN(c1cnc(C(=O)Nc3cc(F)cc4cccnc34)cn1)C2 (stereo not given), the growth is reported as 9.98% (active). O=c1[nH]c2ccccc2cc1CSc1ccccc1Nc1nccc(-c2ccc(Cl)cc2)n1 was tested, and the growth was 102%. For C#CCOC(=O)[C@@H]1CCCN1CC#C, the growth was 85.3%.
